# Only some compounds are listed: those with a hit (about 9.3% of all), similar ones and a draw of the others.
# FMDV inh = High Throughput Screening for Foot and Mouth Disease Virus Antivirals; FMDV antiviral cell-based qHTS; actives 1.2% (n = 410,000); Potency, µM (titrated, usually from 57.9 µM), for the others: at the highest dose activity change, negative = inhibition, hits mostly inhibitors; calls by dose curve; tested in HEK293T cells; note: read-out not given here; potency is the fitted concentration of half-maximal effect; nearly all actives have a fitted effect of over 45% in size
# HCMV inh = qHTS Assay for inhibitors of the human cytomegalovirus (HCMV) | HFF cells, HCMV-luciferase reporter, 72 h; stronger effect = lower value | activity change, negative = inhibition, % at 57.5 µM | actives 4.5% (n = 410,000); in the data active = activity change below about -60%; inconclusive = no clear call, values can overlap the other calls; inactive = above about -39%
#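 Two compound doses tested in HFFs infected with HCMV-luciferase, MOI 1 PFU/cell, 72 h at 37C. Lysate luminescence read with OneGlo; data normalized against buffer-only and 10uM Salinomycin inhibitor controls.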
# HCV inh = qHTS Assay for Inhibitors of Hepatitis C Virus (HCV). actives 3.4% (n = 340,000). Huh7.5.1 HCVcc-Cre infection, luciferase reporter, 44 h. Potency, µM (series often up to 41.8 µM), inactives show top-dose activity change, negative = inhibition, usual class: inhibitors; note: potency is the fitted concentration of half-maximal effect
#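 Whole-lifecycle infectious HCVcc-Cre system; cells 1,000/well, compound then virus (~0.5 moi) added 4 h after plating, 44 h culture. Luciferase read 15 sec following 15 min substrate incubation, room temp.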
# Sm TGR inh = qHTS Assay for the Inhibitors of Schistosoma Mansoni Peroxiredoxins; Schistosoma mansoni thioredoxin glutathione reductase (TGR), Q962Y6; purified TGR, DTNB reduction, TNB absorbance 405 nm; Potency, µM (top dose mostly 114 µM), for inactives: top-dose activity change, negative = inhibition, actives largely listed as inhibitors; actives 3% (n = 360,000); AID 485364, 2010; note: potency is the fitted concentration of half-maximal effect; nearly all actives have a fitted effect of over 60% in size
#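 Kinetic colorimetric format: TGR-catalysed, NADPH-driven DTNB reduction monitored via TNB absorbance. Enzyme dispensed at 20 nM; compound exposure 15 min at room temperature before reaction start.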
# VACV Venus inh = qHTS for Stage-Specific Inhibitors of Vaccinia Orthopoxvirus: Venus Reporter Primary qHTS; Vaccinia virus Venus reporter expression, fluorescence; Potency, µM (top dose mostly 36.5 µM), for the others: top-dose activity change, negative = inhibition, most hits filed as inhibitors; actives 0.46% (n = 330,000); calls by dose curve; tested in A549 cells; note: potency is the fitted concentration of half-maximal effect; nearly all actives have a fitted effect of over 30% in size
# Vaccinia mCherry = qHTS for Stage-Specific Inhibitors of Vaccinia Orthopoxvirus: mCherry Reporter Primary qHTS; Vaccinia virus mCherry reporter infection, fluorescence; AID 720579, 2013; Potency, µM (top dose mostly 36.5 µM), for inactives: at the top dose activity change, negative = inhibition, most hits filed as inhibitors; actives 0.63% (n = 310,000); calls by dose curve; tested in A549 cells; note: potency is the fitted concentration of half-maximal effect; nearly all actives have a fitted effect of over 35% in size
# Starred values were filed as active, the others as inactive; i = inactive; u = inconclusive; x = no result given; [ ] = dose if it differs, or a comment. Unless noted, calls come from the whole dose curve; as a rule, active = well fitted curve in the direction sought with a large enough effect; inconclusive = small, poorly fitted or top-dose-only effect, or another doubt; inactive = no such curve, though single readings can be large; an effect the other way counts as inactive or inconclusive. % is set by controls: 0 for no effect and ±100 for the full control effect.
SMILES,FMDV inh,HCMV inh,HCV inh,Sm TGR inh,VACV Venus inh,Vaccinia mCherry
COc1ccc(N=Nc2n(C)c3ccccc3[n+]2C)cc1,x,x,x,5.01µM*,x,x
CC[N+](C)(CC)CCC(c1ccccc1)C1CCCCC1 (stereo not given),-5.0%,-34.1,-3.0%,17.8µM*,-17.2%,i
CCOc1cc(-c2ccc(OC(=O)c3ccccc3)c(OC)c2)cc(=O)c2c(C)oc(C)c12,u,249.7,x,-22.8%,8.2%,-0.9%
O=C1C(Cc2ccccc2)S/C(=N/N=C/c2ccco2)N1c1ccccc1 (stereo not given),-13.8%,37.0,-8.1%,u,u,x
COc1ccc2ccccc2c1CNC(C)c1ccccc1 (stereo not given),-17.1%,-10.7,5.62µM*,-16.8%,x,x
COc1ccc(CNC(=O)c2cccc(NC(=O)N3CCSc4ncccc43)c2)cc1,u,u,x,-6.3%,-11.9%,-10.1%
Cc1ccc(S(=O)(=O)N2CCC(C(=O)N[C@@H](C)C(=O)NCC3CCCO3)CC2)cc1 (stereo not given in full),17.3%,-11.9,3.1%,-20.4%,x,x
O=C(CSc1nnc(Cc2ccccc2)n1Cc1ccccc1)NCc1ccco1,-10.3%,u,7.3%,-33.0%,-4.9%,-11.9%
Cc1cc2c(cc1S(=O)(=O)CCC(=O)N1CCC(C)CC1)OCC(=O)N2,-16.6%,-7.4,x,6.0%,-4.7%,-7.3%
Cc1nc(Cl)c2c(n1)NC1=C(O2)C(=O)CCC1,-9.5%,67.4,10.4%,-5.0%,84.8%,-8.6%
O=C(Nn1c(-c2ccc(Br)cc2)nc2ccccc2c1=O)c1ccncc1,-11.3%,-15.3,3.6%,8.7%,-2.4%,0.3%
NCCC1CN(C(=O)OCc2ccccc2)c2ccccc21 (stereo not given),6.8%,-0.2,3.9%,x,-19.3%,-13.4%
Brc1ccccc1-n1nnc(-c2cnc3ccccc3c2)n1,2.6%,101.8,-22.0%[8.37 µM],x,-16.9%,i
C=C1C(=O)[C@]23C[C@H]1CC[C@H]2[C@]1(C)[C@@H](OC(C)=O)CC[C@@](C)(C(=O)O)[C@H]1C[C@@H]3O,0.0%,-65.5*,x,x,u,5.01µM*
COc1ccc(OCC(O)CN(C)C(=O)/C=C/c2cccc([N+](=O)[O-])c2)cc1 (stereo not given),-23.5%,-78.0*,-7.2%,x,6.4%,-20.2%
CCNC(=O)C(=O)Nc1cc2c3c(c1)CCN3C(=O)CC2,6.1%,46.4,16.3%,0.8%,x,x
CCOC(=O)Cn1c(C)nc2c(C(=O)OCC)sc(C)c2c1=O,0.0%,42.2,16.7%,0.4%,2.5%,x
C=C1C(=O)[C@]23C[C@H]1CCC2[C@@]1(C)C(C[C@@H]3O)[C@](C)(C(=O)OC)CC[C@@H]1OC(C)=O (stereo not given in full),8.91µM*,-101.5*,x,x,1.78µM*,3.16µM*
CC(=NCc1ccco1)c1c(O)n(-c2ccc(Cl)cc2)c(=O)[nH]c1=O,-7.0%,u,-2.4%,85.2%,-0.7%,-3.5%
O=C(CN1CCOCC1)Nc1ccc(Br)cc1C(=O)c1ccccc1,x,-16.4,1.7%,-0.6%,-14.7%,-25.1%
O=C(CCN1CCOCC1)Nc1ccc(Br)cc1C(=O)c1ccccc1,-11.7%,-7.8,-7.7%,25.1µM*,x,x
CCN1CCN(C(=O)c2ccc(COc3cccc(Cl)c3)o2)CC1,-17.9%,-68.8*,u,-12.3%,-8.3%,-12.2%
COc1ccc(NC(=S)NCCCCCC(=O)C[N+](=O)[O-])cc1,5.0%,-20.2,0.3%,20µM*,-1.5%,-3.8%
O=C(NCCN1CCOCC1)c1cnn2c1NC(c1cccs1)CC2C(F)(F)F (stereo not given),-4.9%,-31.4,1.1%,1.7%,-10.2%,i
O=C1CCCN1CCC1CCN(C2CC(=O)N(Cc3ccc(N4CCCC4=O)cc3)C2=O)CC1 (stereo not given),x,2.4,8.4%,17.8µM*,-5.9%,i
SMILES,FMDV inh,HCMV inh,HCV inh,Sm TGR inh,VACV Venus inh,Vaccinia mCherry
CCOC1=C2[C@H](c3ccc(CC)cc3)N(S(=O)(=O)c3ccc(C)cc3)C[C@H]2C(C#N)(C#N)C(C#N)(C#N)C1,35.5µM*,-74.0*,x,x,3.0%,i
CCc1ccccc1NC(=O)C1=C(C)C(=O)OC12CCCCCC2,-9.5%,0.0,x,3.5%,-11.6%,-13.0%
CCOc1ccc(N(C)S(=O)(=O)c2ccc(C)c(C(=O)N3CCN(Cc4ccc5c(c4)OCO5)CC3)c2)cc1,22.4µM*,-23.5,u,x,u,-22.5%
CCN(CC)CCOC(=O)c1ccc(N/C=C(/C#N)c2nc(-c3ccc(OC)cc3)cs2)cc1,-6.4%,-77.2*,u,-17.4%,-5.0%,i
Cc1cc(=O)n2nc(N3CCCC(C(=O)NC4CCC(C)CC4)C3)sc2n1 (stereo not given),2.7%,-61.4*,-0.8%,3.5%,-5.8%,i
CCc1cc(C(=O)N(C)CC(=O)Nc2c(Cl)cccc2Cl)sc1C,-18.6%,-67.0*,-27.4%,-4.9%,-10.5%,i
O=S(=O)(c1ccccc1)c1ccc(C(F)(F)F)cn1,-2.6%,2.6,30.4%,14.1µM*,u,-24.7%
Cc1cn([C@H]2C[C@H](O)[C@@H](CNC(=O)[C@H](N)Cc3cn(COCc4ccccc4)cn3)O2)c(=O)[nH]c1=O,-23.1%,8.4,x,x,-7.1%,i
O=[N+]([O-])/C(C(Cl)=C(Cl)Cl)=C(/NC1CC1)Sc1ccccc1,43.3%,-38.4,16.2%,3.98µM*,1.4%,-2.1%
CCOC(=O)c1c(C)oc2nc(C)nc(N3CCN(c4ccccc4)CC3)c12,28.2µM*,u,x,10.1%,-27.5%,-24.7%
CCn1c(=O)c(C(=O)CN2CCCc3ccccc32)c(N)n(Cc2ccccc2)c1=O,38.8%,-88.5*,u,-23.0%,x,x
CCOc1ccc(-n2c(=O)c3ccccc3c3ccccc3c2=O)cc1,u,56.3,1.6%,5.0%,-10.7%,u
COc1ccc(C2(C)NC(=O)N(CC(=O)N3CCc4ccccc43)C2=O)cc1OC (stereo not given),-11.1%,0.0,-11.9%,-3.6%,x,x
CC1CCN(S(=O)(=O)c2cccc(C(=O)NC3CCCCC3)c2)CC1,24.1%,8.1,u,4.5%,-14.0%,-6.0%
Nc1nonc1C(=O)N/N=C/c1ccc(-c2ccc(Cl)c(C(=O)O)c2)o1,4.5%,-72.7*,5.6%,-22.5%,3.0%,2.1%
COc1cc(NS(=O)(=O)c2ccc(NC(=S)NC(=O)c3ccco3)cc2)ncn1,64.6%,-21.1,7.6%,39.8µM*,-2.4%,i
Cc1ccc(-n2nnc3c(=O)n(CC(=O)NCC4CCCO4)cnc32)cc1 (stereo not given),-18.1%,32.3,x,2.9%,-8.6%,-1.5%
CCN(CC)C(=O)CSc1nc2cc3c(cc2c(=O)n1CCCC(=O)NCCc1ccc(OC)c(OC)c1)OCO3,-6.8%,-67.2*,-22.4%,-11.0%,-10.6%,-22.2%
O=C1CS/C(=N/N=C/c2ccccc2)N1Cc1ccco1,-0.7%,5.2,u,39.8µM*,-12.0%,-9.0%
